# Screening results deposited in PubChem BioAssay by National Center for Advancing Translational Sciences (NCATS).
# Hits are enriched below; roughly 7.3% of the tested compounds scored in any of these assays.
# HCMV antiviral = inhibitors of human cytomegalovirus | HFF cells, HCMV-luciferase reporter, 72 h; stronger effect = lower value | activity change, negative = inhibition, % at 57.5 µM | 410,000 tested, 4.5% active | AID 1259415; in the data active = activity change below about -60%; inconclusive = no clear call, values can overlap the other calls; inactive = above about -39%
#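 Human foreskin fibroblasts infected with luciferase-reporter HCMV at MOI 1 PFU/cell, compounds at two doses. Luciferase measured 72 h post infection; normalized to buffer-only basal and Salinomycin (10uM) controls.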
# Vaccinia Venus = vaccinia inhibition (Venus reporter); Vaccinia virus Venus reporter expression, fluorescence; Potency, µM (doses to about 36.5 µM), without a hit: at the top dose activity change, negative = inhibition, hits mostly inhibitors; 330,000 tested, 0.46% active; calls by dose curve; tested in A549 cells; note: potency is the fitted concentration of half-maximal effect; nearly all actives have a fitted effect of over 30% in size
# Vaccinia mCherry = inhibitors of vaccinia virus infection (mCherry reporter signal); Vaccinia virus mCherry reporter infection, fluorescence; Potency, µM (highest dose often 36.5 µM), without a hit: top-dose activity change, negative = inhibition, actives largely listed as inhibitors; 310,000 tested, 0.63% active; calls by dose curve; tested in A549 cells; note: potency is the fitted concentration of half-maximal effect; nearly all actives have a fitted effect of over 35% in size
# HCV inh = blocks hepatitis C virus; AID 651820; 340,000 tested, 3.4% active; Potency, µM (highest dose often 41.8 µM), for the others: top-dose activity change, negative = inhibition, actives largely listed as inhibitors; Huh7.5.1 HCVcc-Cre infection, luciferase reporter, 44 h; active = well fitted inhibition curve with a large enough effect; inconclusive = small, poorly fitted or top-dose-only effect, or another doubt; inactive = no such curve, though single readings can be large or run the other way; note: potency is the fitted concentration of half-maximal effect
#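 1,000 cells/well; 4 h culture; + compound; + HCVcc-Cre (~0.5 moi); 44 h; luciferase substrate, RT 15 min; read 15 sec.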
# FMDV antiviral = blocks foot and mouth disease virus; FMDV antiviral cell-based qHTS; Potency, µM (titrated, usually from 57.9 µM), for inactives: at the highest dose activity change, negative = inhibition, actives largely listed as inhibitors; 410,000 tested, 1.2% active; calls by dose curve; tested in HEK293T cells; note: read-out not given here; potency is the fitted concentration of half-maximal effect; nearly all actives have a fitted effect of over 45% in size
# * hit, by the source's call; i = inactive; ? = inconclusive; / = not tested or not shown. % is set by controls: 0 for no effect and ±100 for the full control effect.
SMILES,HCMV antiviral,Vaccinia Venus,Vaccinia mCherry,HCV inh,FMDV antiviral
Nc1[nH]c(=S)[nH]c(=O)c1N=O,/,7%,13%,/,/
Cc1ccc(-c2[nH]nc(N)c2N=Nc2cccc(Cl)c2C)cc1,-28,?,?,?,?
O=C1CCC[C@H]2C[C@@H](O)CC[C@]23CCCN13,15,/,/,/,/
Cc1ccc(S(=O)(=O)CCC(=O)N2CCN(c3ccc(Cl)cc3)CC2)cc1,-70*,/,/,?,?
Cc1ccc(/C=C2\SC(=S)N(CC3CCCO3)C2=O)o1 (centres undefined),-85*,148%,31%,-6%,32%
O=C(NCCc1nc2ccccc2[nH]1)c1ccc(F)cc1,?,/,/,?,7%
NC1(C(=O)O)C[C@H](C(=O)O)[C@H](C(=O)O)C1 (some centres undefined),/,-4%,-15%,/,11%
Cc1ccccc1NC(=O)c1ccc(F)c(S(=O)(=O)N2CCN(c3ccccn3)CC2)c1,?,/,/,?,22µM*
COCCC(=O)N1CCC(Oc2ccc(C(=O)N3CCCC(CCCO)C3)cc2)CC1 (centres undefined),-27,-17%,-12%,13%,-1%
Cc1ccccc1Cn1cc(NC(=O)c2cc3nc(-c4ccco4)cc(C(F)(F)F)n3n2)cn1,-28,-22%,?,10µM*,?
COc1ncnc2sc(-c3ccccc3)cc12,31,-6%,-17%,?,68%
CCCn1c(CN(C)Cc2ccccc2)nc2c1c(=O)n(C)c(=O)n2C,-68*,/,/,7.9µM*,7.9µM*
N#Cc1ccc(OCC(=O)NCC2COc3ccccc3O2)cc1 (centres undefined),9,/,/,-4%,-6%
CCCc1nc(SCc2cccnc2)c2c(=O)n(C)c(=O)n(C)c2n1,-27,-18%,-6%,10µM*,?
Cc1ccccc1-c1cc(C(=O)Nc2sc(C(=O)OC(C)C)c(C)c2C#N)c2ccccc2n1,-101*,/,/,13µM*,?
CC1=CC(c2ccc(Cl)cc2)n2ncnc2N1 (centres undefined),?,-4%,i,0.89µM*,3%
COc1ccc(C(=O)Nc2ccc(S(=O)(=O)N(C)c3ccccc3)cc2)cc1,-69*,-3%,-11%,13µM*,?
COc1ccc(CN(C)C(=O)c2ccc(OCC(=O)Nc3cccc(C(F)(F)F)c3)c(OC)c2)cc1,-62*,?,?,/,?
Cc1ccccc1N1C(=O)C2C3C=CC(CC3)C2C1=O (centres undefined),-11,-16%,-16%,24%,1%
Cc1ccc2nc(N(CCCN(C)C)C(=O)c3ccc4c(c3)CCCC4)sc2c1,-77*,?,?,11µM*,?
O=C(COc1ccc(F)cc1Cl)Nc1ccc(N2CCOCC2)cc1N1CCOCC1,-17,-12%,-14%,22µM*,-10%
COc1cccc(CCC(=O)N2CCC(n3nccc3NC(=O)CC(C)C)CC2)c1,32,/,/,-4%,-5%
COc1cc2c(cc1OC)C(c1ccc(-c3cc(Cl)ccc3Cl)o1)=NCC2,/,-16%,-22%,?,18µM*
CCC(=O)NC(c1ccco1)c1cc(Cl)c2cccnc2c1O (centres undefined),-97*,?,7.9µM*,6.3µM*,-15%
Cc1ccccc1C(=O)Nc1ccc(-c2nc3ccc(C(=O)c4ccccc4)cc3[nH]2)cc1,?,?,/,11µM*,?
SMILES,HCMV antiviral,Vaccinia Venus,Vaccinia mCherry,HCV inh,FMDV antiviral
CCCOc1ccccc1OCC(=O)Nc1ccc(S(=O)(=O)N2CCCCC2)cc1,-12,-24%,-26%,?,-12%
CC(=O)Nc1ccc(N2CCN(c3ccc(C(F)(F)F)cn3)CC2)nc1,-33,-12%,?,?,-9%
CCOc1ccc(N(CC(=O)NCc2cccs2)S(=O)(=O)c2c(C)noc2C)cc1,-60*,-5%,11%,-17%,8%
CCOc1ccccc1NC(=O)C(C)n1nnc2sc3c(c2c1=O)CCCC3 (centres undefined),-2,-10%,-4%,/,0%
O=C(Nc1ccccc1F)Nc1ccccc1F,-25,/,/,-7%,42%
Cc1ccc(-c2nc(CSCC(=O)N3CCCC3)c(C)o2)cc1,?,/,/,?,-24%
CN1CCN(C(c2ccccn2)c2cc(Cl)c3cccnc3c2O)CC1 (centres undefined),-14,-25%,-21%,?,-26%
COc1ccc(-n2c(C)c(C)c3c(N)ncnc32)cc1,-77*,-12%,-25%,5%,17%
CCOC(=O)c1c(C)n(C)c2cc(-c3ccc(C)cc3)c(O)cc12,?,-7%,-20%,?,-5%
COC(=O)c1ccc(NC(=O)c2cn(-c3ccccc3)nc2-c2ccncc2)cc1,-98*,-25%,/,?,?
COc1ccc(C#Cc2c(C=O)n(C)c3ccccc23)cc1,-10,?,?,10µM*,0%
O=C(COc1cccc(NC(=O)c2cccc([N+](=O)[O-])c2)c1)c1ccc(Br)cc1,-73*,?,/,14µM*,20µM*
CCN(CC)C1Oc2cc3c(cc2C(c2cc(OC)c(OC)c(OC)c2)C1C)OCO3 (centres undefined),?,?,i,34%,-17%
CCOC(=O)N1CCN(C(=O)CSc2nnc(-c3cccc(Cl)c3)o2)CC1,12,?,5.6µM*,0%,-17%
COc1cc(OC)cc(-c2cc3nc(C)c(CCC(=O)NC(C)CCc4ccco4)c(C)n3n2)c1 (centres undefined),14,/,/,?,?
O=C(CN1CCCCC1)Nc1ccc(S(=O)(=O)c2ccc(NC(=O)CN3CCCCC3)cc2)cc1,?,7%,-3%,?,-8%
COc1ccc(N(CCCN2C(=O)c3cccc4cccc(c34)C2=O)C(=O)c2cccs2)cc1,-21,/,/,?,-29%
Cc1nnc(N/N=C/c2ccc(-c3ccccc3F)o2)n1N,-9,28µM*,?,4%,28%
COc1ccc(CCNc2nc3ccccc3c3nc(-c4cccc(C)c4)nn23)cc1OC,175,-12%,-11%,/,12%
CCn1c(=O)c2cc(C(=O)N3CCN(c4cccc(Cl)c4)CC3)sc2c2ccccc21,1,-9%,-8%,/,?
COc1ccc(CCNC(=O)c2ccc(Br)o2)cc1Br,-24,0%,-5%,/,0%
COc1ccc2c(c1)[C@@H](NCc1ccccn1)[C@H](C)[C@@H](c1ccccc1)N2C(=O)NC(C)C,19,/,/,/,/
Cc1ccc(OCC(=O)Nc2ccc3nc(SCC(=O)N4CCOCC4)sc3c2)cc1,-29,-13%,0%,/,?
CC1Cc2cc(S(=O)(=O)N3CCC(C(=O)Nc4ccccn4)CC3)ccc2N1C(=O)C1CCC1 (centres undefined),-73*,-28%,-23%,7.9µM*,?
CN1CCN(C(=O)CCN2C(=O)/C(=C\c3ccccc3F)SC2=S)CC1,-21,/,/,?,-17%
